Potency data for 40 compounds are collected here from PubChem BioAssay (NCATS).

Records with an inconclusive call do not appear. Entries that show only a call come without a potency. Active and inactive are the calls of the source. Calls come from the whole dose curve; as a rule, active = well fitted inhibition curve with a large enough effect in the polarisation, with a control signal flat (not every such curve was filed as active); inconclusive = small, poorly fitted or top-dose-only effect, or effect the other way; inactive = flat fitted curve, though single readings scatter; the % refers to the polarisation.
Potency is the fitted concentration of half-maximal effect.

Peptidyl-prolyl cis-trans isomerase NIMA-interacting 1 (Homo sapiens), sequence (Q13526 whole entry, looked up): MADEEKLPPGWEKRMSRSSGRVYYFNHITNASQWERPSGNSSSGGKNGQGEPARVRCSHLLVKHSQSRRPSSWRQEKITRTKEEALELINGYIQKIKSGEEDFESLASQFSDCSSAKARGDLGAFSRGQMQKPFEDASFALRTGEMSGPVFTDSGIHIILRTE

For this test, the target named is Peptidyl-prolyl cis-trans isomerase NIMA-interacting 1 (Homo sapiens) (UniProt Q13526). Nature of the test: qHTS Validation Assay to Find Inhibitors of Pin1 (AID 504536). The following applies: Pin1 fluorescence polarization peptide binding assay; series mostly up to 57.5 µM. The text has this:
NIH Molecular Libraries Probe Production Network [MLPCN]
NIH Chemical Genomics Center [NCGC]
The unique chemical properties of Pro allow for the adoption of two completely distinct amide bond conformations (cis and trans). Peptidyl-prolyl cis/trans isomerases (PPIases) are evolutionary conserved enzymes that catalyze cis/trans isomerization of peptidyl-prolyl peptide bonds. Distinct from all other PPIases such as cyclophilins and FK506-binding proteins (FKBPs), Pin1 binds a subset of phos.Ser/Thr-Pro-containing proteins using its protein-targeting WW domain and isomerizes only specific phos.Ser/Thr-Pro bonds, which cannot be effectively catalyzed by other known PPIases.
Pin1-catalyzed conformational regulation can control a spectrum of activities of many key regulators in diverse cellular processes such as cell growth, genotoxic and other stress responses, immune response, germ cell development, neuronal differentiation and survival. Pin1 has emerged as a novel molecular timer that modulates its multiple targets at various steps of a given cellular process to synergistically control the amplitude and duration of a cellular response or process. Importantly, Pin1 is tightly regulated by multiple levels and its deregulation has an important role in a growing number of pathological conditions, including cancer, Alzheimer's disease, aging, asthma and microbial infection, providing a potentially new therapeutic option.
The goal of this screen is to find small-molecule inhibitors of Pin1 using a fluorescence polarization competition assay. A HiFluor-488-labeled peptide binds to the active site of Pin1 and can be displaced by compounds. Compounds were screened as a concentration-titration series that ranged from 57 uM to 0.7 nM.
NCGC Assay Protocol Summary:
Pin1 (0.6 uM) was dispensed into black, solid 1536-well plates at 2 uL/well in 10 mM HEPES (pH 7.5), 10 mM NaCl, 0.01% Tween20, 1 mM DTT, and 1% glycerol. Then, 23 nL of compounds or DMSO were delivered to each well using a pin tool. Two uL of Pin1-1b-HiFluor488 peptide (10 mM HEPES (pH 7.5), 10 mM NaCl, 0.01% Tween20, 1 mM DTT, and 1% glycerol, 0.02 uM Pin1-1b-HiFluor488) was then dispensed, and plates were incubated at room temperature for 10 min. The plates were measured on a ViewLux plate reader for fluorescence polarization signal using a 480/20 nM nm excitation filter and 540/25 nM nm S and P emission filters with a 20 second exposure. The %Activity was determined from the corrected fluorescence polarization values. Unlabeled Pin1-1c peptide was used as a control (3.5 mM two-fold serial; 20 uM final concentration) along with a 1x (0.3 uM) and 0x (no-enzyme) Pin1 enzyme control to normalize %Activity of identified inhibitors; 0x enzyme values corresponded to 100%Activity (full inhibition), while 1x Pin1 enzyme values were used to normalize 0%Activity (no inhibition).
Concentration-response curves were fitted to the signals arising from the resulting fluorescence polarization. The concentration-effect curves were then classified based on curve quality (r2), response magnitude and degree of measured activity, and compounds were subsequently categorized based on their curve class.
Keywords: Peptidyl prolyl isomerase, Pin1, fluorescence polarization, MLSMR, MLPCN, NIH Roadmap, qHTS, NCGC
In general terms: Quantitative high-throughput screening tests each substance at several concentrations.
With `CN1CCc2ccccc2Cc2[nH]c3ccccc3c2CC1`, the Potency result was “inactive”.

In the case of `CN1[C@@H](CC(=O)c2ccccc2)CCC[C@H]1C[C@H](O)c1ccccc1`, the Potency entry was “inactive”.

As to `O=C(O)[C@@H]1C[C@H](C(=O)O)N1`, the Potency entry was “inactive”.

`COC(=O)c1c(C)[nH]c(C)c1C(=O)c1ccccc1Cc1ccccc1`: the Potency result is “inactive”.

Turning to `CN(C)c1nc2c(Br)c(Br)c(Br)c(Br)c2[nH]1`, the Potency entry is “inactive”.

As to `O=P(O)(O)C(Cl)(Cl)P(=O)(O)O`, the Potency was 26.9 µM (active).

In the case of `O=C(O)c1cc([N+](=O)[O-])ccc1NCCCc1ccccc1`, the Potency result is “inactive”.

Take `COc1ccc(NC(=O)/C=C/c2ccc(Cl)cc2)cc1`: the Potency entry was “inactive”.

With `Cc1ccc(O)c(N=Nc2ccccc2)n1`, the Potency result is “inactive”.

Turning to `C#CCN1C(C)=C(C(=O)OC)C(c2cccc([N+](=O)[O-])c2)C(C(=O)OCC)=C1C` (stereo not given), the Potency result was “inactive”.

Take `OC[C@H]1O[C@@H](n2cnc3c(Nc4ccccc4)ncnc32)[C@H](O)[C@@H]1O`: the Potency result was “inactive”.

`O=C(/C=C/c1ccc(O)c(O)c1)OCCc1ccccc1`: the Potency result is “inactive”.

As to `Nc1ncnc2c1c(I)cn2[C@@H]1C[C@H](N)[C@@H](O)[C@H]1O`, the Potency entry was “inactive”.

On to `Nc1ncnc2c1ncn2[C@@H]1O[C@H](COP(=O)(O)OP(=O)(O)OP(=O)(O)OP(=O)(O)OC[C@@H]2O[C@H](n3cnc4c(N)ncnc43)[C@@H](O)[C@H]2O)[C@@H](O)[C@H]1O`, for which the Potency entry was “inactive”.

As to `CC(=O)SCC[N+](C)(C)C`, the Potency entry was “inactive”.

For the compound `CCCCCCCCCCCCCCCC(=O)OC(CC(=O)O)C[N+](C)(C)C` (stereo not given), the Potency entry was “inactive”.

As to `O=[N+]([O-])c1ccc2c(c1)S(=O)(=O)C=C2`, the Potency result is “inactive”.

For `NC[C@@H]1O[C@H](C23CC4CC(CC(C4)C2)C3)Cc2c1ccc(O)c2O`, the Potency result is “inactive”.

In the case of `Oc1ccccc1O`, the Potency result was “inactive”.

With `Cc1cc2c(cc1Cl)N(C(=O)Nc1ccc(Oc3cccnc3C)nc1)CC2`, the Potency result was “inactive”.

Turning to `O=C1NC(=O)/C(=C/c2ccc(-c3ccc(F)cc3O)o2)S1`, the Potency result is “inactive”.

`Cc1cc(NC(=O)Nc2ccc3c(ccn3C)c2)sn1`: the Potency entry is “inactive”.

In the case of `NC(CCCP(=O)(O)O)C(=O)O` (stereo not given), the Potency result is “inactive”.

As for `COc1cccc(OC)c1OCCNCC1COc2ccccc2O1` (stereo not given), the Potency entry is “inactive”.

On to `CCC1C(=O)OCC1Cc1cncn1C` (stereo not given), for which the Potency entry is “inactive”.

As for `COc1ccc(/C=C/C(=O)Nc2ccccc2C(=O)O)cc1OC`, the Potency entry was “inactive”.

As to `CCc1c(C(=O)NCCc2ccc(N3CCCCC3)cc2)[nH]c2ccc(Cl)cc12`, the Potency result is “inactive”.

Regarding `NS(=O)(=O)C#Cc1ccccc1`, the Potency result is “inactive”.

As to `CCCCCCCCCCCCCCCCCC(=O)OC(CC(=O)O)C[N+](C)(C)C` (stereo not given), the Potency result is “inactive”.

As to `CCOC(=O)C1=C(C)NC(C)=C(C(=O)OCC)C1c1c(F)c(F)c(F)c(F)c1F`, the Potency result was “inactive”.

With `NCCSSCCN`, the Potency entry was “inactive”.

Regarding `NCCCCC(=O)O`, the Potency result is “inactive”.

For `CC(C)(C=O)Cc1cc(C(C)(C)C)c(O)c(C(C)(C)C)c1`, the Potency result is “inactive”.

On to `O=C1O/C(=C/Br)CCC1c1cccc2ccccc12` (stereo not given), for which the Potency entry was “inactive”.

Regarding `COc1cc(OC)c(/C=C2/C(=O)Nc3ccccc32)c(OC)c1`, the Potency entry is “inactive”.

Consider `COc1cccc(C(=O)NCCN2CCN(c3ccc(Cl)cc3)CC2)c1`, for which the Potency result is “inactive”.

With `CCCN(CC1CC1)c1nc(C)nc(Nc2c(Cl)cc(Cl)cc2Cl)c1Cl`, the Potency entry was “inactive”.

Take `O=c1[nH]c2cc(C(F)(F)F)ccc2n1-c1cc(C(F)(F)F)ccc1O`: the Potency entry is “inactive”.

Turning to `CC1(C)CCC=[N+]1[O-]`, the Potency entry is “inactive”.

For `O=S(=O)(c1cccc2c(I)cccc12)N1CCCNCC1`, the Potency result was “inactive”.
